Common to all, as to experiment: NCI-60 one-dose screen, 48 h (100 = growth as untreated, 0 = no growth, -100 = all killed)
Common to all, as to conditions: 10 µM unless noted

Experiment [1] has as its system DU-145 prostate.
In experiment [2] the test system is K-562 leukemia.
The test system of experiment [3] is MALME-3M melanoma.
For experiment [4], the system named is MDA-MB-231 breast.
The subject of experiment [5] is RXF 393 renal.
The subject of experiment [6] is SF-268 CNS.
Experiment [7] relates to SF-295 CNS.
Experiment [8] deals with SF-539 CNS.
Experiment [9] relates to UACC-257 melanoma.
The subject of experiment [10] is M14 melanoma.
Experiment [11] relates to HCT-15 colon.
The test system of experiment [12] is HT29 colon.
The subject of experiment [13] is SNB-19 CNS.
Experiment [14] deals with U251 CNS.
The subject of experiment [15] is PC-3 prostate.
The test system of experiment [16] is SK-MEL-5 melanoma.
For experiment [17], the system named is UACC-62 melanoma.
The subject of experiment [18] is LOX IMVI melanoma.
The test system of experiment [19] is SK-MEL-28 melanoma.

Compounds without any hit were thinned out: in the full panel of roughly 83,000, 20% have a hit.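 Compound tested at a single concentration for 48 hours in 96-well plates; a percent growth value below 10 was scored as active.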 A number with no mark means an inactive call. Activity calls are given as the source filed them.

With `Nc1c(C(=O)Nc2cccc3c2OCCO3)sc2nc3c(cc12)CN(Cc1ccccc1)CC3`, the growth was 86% in experiment [1]; 20.1% in [2]; 68.1% in [3]; 66.4% in experiment [4]; 71.8% in experiment [5]; 74.2% in experiment [6]. Also, the growth in [7] was 39.7%; in experiment [8] it was 65.2%; in experiment [9], 83%; in experiment [10], 54.6%; in [11], 42.5%; in experiment [12], 35.3%. For the same compound, the growth in [13] was 60.4%; in [14], 56.9%; in [15], 55.1%; in experiment [16] it was 60.8%; in [17], 49.3%; in experiment [18], 53.2%. Besides, the growth in experiment [19] was 75.4%.

`COCCOC(=O)C1=C(C)NC(=S)NC1c1ccc2c(c1)OCO2` (stereo unspecified): the growth in experiment [1] is 108%; in [2] it was 91.8%; in experiment [3] it was 108%; in experiment [4], 105%; in [5] it was 101%; in experiment [6], 97.4%. In addition, the growth in experiment [7] was 105%; in experiment [8], 99.2%; in [9], 90.2%; in experiment [10], 104%; in [11], 102%; in experiment [12], 96.7%. For the same compound, the growth is 100% in [13]; 104% in [14]; 95.7% in experiment [15]; 97.6% in [16]; 102% in experiment [17]; 101% in [18]. Further, the growth in [19] is 114%.

On to `CCOC(=O)c1cnc2ccc(OC)cc2c1Nc1cccc(S(=O)(=O)NC)c1`, for which the growth was 102% in experiment [1]; 92.8% in experiment [2]; 105% in experiment [3]; 100% in experiment [4]; -4.54% (active) in experiment [5]; 86.2% in experiment [6]. Further, the growth was 54.7% in experiment [7]; 50.1% in experiment [8]; 112% in [9]; 115% in experiment [10]; 82.3% in experiment [11]; 112% in [12]. The growth in experiment [13] was 89%; in [14], 71.6%; in experiment [15], 95.3%; in experiment [16], 100%; in experiment [17], 103%; in [18] it was 99.1%. Further, the growth in [19] is 85.9%.

`CSc1nc2sc3c(c2c(=O)n1-c1ccc(C(C)C)cc1)CCC(=O)C3`: the growth in experiment [1] was 40.5%; in [2] it was 2.37% (active); in experiment [3] it was 2.52% (active); in [4], -17.1% (active); in experiment [5] it was -2.94% (active); in experiment [6], 18.9%. Besides, the growth in experiment [7] is 4.21% (active); in experiment [8], -22.1% (active); in experiment [9] it was 84.7%; in experiment [10], 10.1%; in [11], -15.9% (active); in experiment [12], 11.4%. The growth in experiment [13] was 9.58% (active); in experiment [14], -80% (active); in [15], -6.64% (active); in [16], -79.9% (active); in [17], -20.8% (active); in experiment [18], -39.6% (active). Besides, the growth in experiment [19] was 28.7%.

Take `Nc1nc2ccc(-c3nc4ccc5[nH]ncc5c4c4c3CCC4)cc2s1`: the growth was 16.5% in experiment [1]; 19.4% in experiment [2]; -2.7% (active) in experiment [3]; 42.2% in [4]; -21.9% (active) in [5]; 37.7% in [6]. The growth is 13.6% in experiment [7]; 3.96% (active) in experiment [8]; 36.9% in experiment [9]; 29.1% in experiment [10]; 11.3% in experiment [11]; 8.06% (active) in experiment [12]. Besides, the growth in experiment [13] is 42.6%; in experiment [14] it was 33.9%; in experiment [15], 23.1%; in experiment [16], 1.24% (active); in [17], -46.2% (active); in experiment [18], 19.6%. Besides, the growth in experiment [19] was 44.5%.

For the compound `COc1cc(/C=N\NC(=O)CN2CCN(c3cc4c(cc3F)c(=O)c(C(=O)N/N=C/c3ccc(O)c(OC)c3)cn4C3CC3)CC2)ccc1O`, the growth was 66.3% in experiment [1]; 40.5% in experiment [2]; 62.4% in [3]; 59.5% in experiment [4]; 86.9% in experiment [5]; 59.4% in [6]. Further, the growth in experiment [7] was 90.5%; in experiment [8], 86.9%; in experiment [9], 41%; in experiment [10], 80%; in experiment [11], 97.2%; in experiment [12] it was 14.1%. The growth was 55.5% in experiment [13]; 55.3% in experiment [14]; 69.7% in [15]; 56.8% in experiment [16]; 52.9% in experiment [17]; 8.64% (active) in experiment [18]. Besides, the growth in experiment [19] is 79.8%.

Take `COc1cccc(-c2nc3sccn3c2-c2ccnc(NCCCNS(=O)(=O)c3ccc(Cl)cc3)c2)c1`: the growth in [1] was 51.3%; in experiment [2], 29.4%; in [3], 74.1%; in [4], 59.5%; in experiment [5], 65.3%; in experiment [6] it was 44.2%. Further, the growth in [7] is 42.7%; in experiment [8] it was 66.7%; in experiment [9] it was 59.4%; in [10] it was 41.1%; in experiment [11] it was 37.8%; in experiment [12] it was 42.6%. The growth in experiment [13] is 69.4%; in experiment [14], 63.5%; in experiment [15], 26.2%; in experiment [16] it was 1.31% (active); in [17], 6.77% (active); in [18], 39.2%. In addition, in [19], the growth is 69.6%.

For `OC(c1cccc(C(F)(F)F)c1)c1cnccc1NC1CCCCCC1` (stereo unspecified), the growth in experiment [1] was 71.6%; in experiment [2] it was 3.23% (active); in [3] it was -77.7% (active); in experiment [4], 10.6%; in [5], 32.3%; in experiment [6] it was 60.5%. The growth in experiment [7] was 14.2%; in experiment [8], 74.2%; in experiment [9] it was 39.5%; in [10], -21.8% (active); in experiment [11], 8.21% (active); in experiment [12], -6.41% (active). Further, the growth in [13] is 69.3%; in [15], 22.4%; in [16], -68.2% (active); in experiment [17] it was 55%; in experiment [18] it was -18.7% (active); in experiment [19], -12.9% (active).

Source of the values: PubChem BioAssay (NCI).
